In the library only some 8.1% were active in any assay of this set; here they are far more common.
KB-V1 MDR tox: kills drug-selected multidrug resistant KB-V1 cells | 3.4% of 400,000 active | AID 1347076 | KB-V1 MDR cells viability, CellTiter-Glo, 72 h | Potency, µM (highest dose often 46.1 µM), usual class: cytotoxic; note: % is set by controls: 0 for no effect and ±100 for the full control effect; nearly all actives have a fitted effect of over 60% in size
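Luminescent ATP read-out (CellTiter-Glo, 10 min) measures survival of drug-selected KB-V1 MDR cells after 72 h, 37 degrees C compound exposure. Medium: phenol-red-free DMEM, 10% FBS. Values from fitted concentration-response curves.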
KB-3-1 cytotox: kills parental KB-3-1 adenocarcinoma cells; KB-3-1 viability, CellTiter-Glo ATP luminescence, 72 h; Potency, µM (highest dose often 46.1 µM), hits mostly cytotoxic; 1.4% of 400,000 active; AID 1347075; note: % is set by controls: 0 for no effect and ±100 for the full control effect; nearly all actives have a fitted effect of over 60% in size
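Cells are dispensed, compounds pinned in, plates held at 37 °C for 72 h, then CellTiter-Glo is added and luminescence read after 10 minutes. Cell line: parental KB-3-1 in phenol-red-free DMEM, 10% FBS.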
SW480 rereplic: DNA re-replication induction in SW480 cells. SW480 DNA re-replication, Hoechst DNA content imaging, 48 h. Potency, µM (series often up to 46.1 µM), for inactives: at the highest dose re-replication activation, actives largely listed as activators. 1.8% of 340,000 active; note: % of control where 0% means no effect; nearly all actives have a fitted effect of over 55% in size
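250 cells/well; 23 nL cpd via pin tool; 48 hr, 37 C, 5% CO2; Hoechst 40 min; imager read of total nuclear intensity, ex 405/em 500-530 nm.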
ELG1 DNA repair: ELG1-dependent DNA repair inhibition; HEK293T ELG1-luciferase reporter, luminescence, 16 h; DNA damage induced by 5-fluorouridine; Potency, µM (series often up to 46.1 µM), without a hit: at the highest dose activity change, negative = inhibition, hits mostly inhibitors; 2.3% of 330,000 active; note: % is set by controls: 0 for no effect and ±100 for the full control effect; nearly all actives have a fitted effect of over 55% in size
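In this reporter screen, reduction of luminescence relative to DMSO vehicle indicated activity. Compounds and 5-fluorouridine were added together to 2,000 cells per well, incubated for 16 hr at 37 °C, then developed with ONE-Glo.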
MCF10A rereplic: induces DNA re-replication in MCF 10a normal breast cells | MCF 10A DNA re-replication, Hoechst nuclear intensity, 48 h | Potency, µM (highest dose often 46.1 µM), without a hit: top-dose activity, positive = re-replication, most hits filed as activators | 2.9% of 350,000 active | AID 624296; note: % of control where 0% means no effect; nearly all actives have a fitted effect of over 50% in size
Starred values were filed as active, the others as inactive; i = inactive; ? = inconclusive; · = no result given; [ ] = dose if it differs, or a comment. Calls come from the whole dose curve; as a rule, active = well fitted curve in the direction sought with a large enough effect; inconclusive = small, poorly fitted or top-dose-only effect, or another doubt; inactive = no such curve, though single readings can be large; an effect the other way counts as inactive or inconclusive. Potency is the fitted concentration of half-maximal effect.

SMILES	KB-V1 MDR tox	KB-3-1 cytotox	SW480 rereplic	ELG1 DNA repair	MCF10A rereplic
CCCCCCSc1cccc(-c2nc3ccc(Cl)cn3c2NCc2ccccc2)c1	?	i	-3%	23%	21µM*
Cc1ccc(C(=O)N2CCNC(=O)C2CC(=O)Nc2ccccc2)cc1 (configuration not stated)	i	i	-8%	11%	-4%
O=C(/C=C/[C@H]1O[C@@H](n2ccc(=O)[nH]c2=O)[C@H](O)[C@@H]1O)NCC1CCCO1 (some centres not stated)	i	i	·	·	·
N#Cc1c(N)nc(Sc2ccc(Cl)cc2)c(C#N)c1-c1ccccc1Cl	23µM*	4.6µM*	?	?	?
O=C(c1cccs1)N(Cc1cccc(Cl)c1)C1CCS(=O)(=O)C1 (configuration not stated)	15µM*	i	-1%	4%	-1%
CNc1snc(C)c1C(=O)OCC(=O)Nc1ccc(C)cc1F	12µM*	i	-5%	13µM*	?
Cc1ccc(S(=O)(=O)N2CCCCC2CCNC(=O)C(=O)NCc2cccnc2)cc1 (configuration not stated)	?	8.2µM*	16µM*	-20%	?
CN(Cc1ccccc1)C(=O)c1ccc2c(c1)N(Cc1ccc(Cl)cc1)C(=O)c1ccccc1S2=O (configuration not stated)	?	16µM*	·	·	·
CCOC(=O)C1CCN(S(=O)(=O)c2ccc3c(c2)CC(C)N3C(=O)C2CC2)CC1 (configuration not stated)	?	i	29%	-6%	0%
CCOCCn1c(=NC(=O)c2cc(Cl)sc2Cl)sc2cc(S(N)(=O)=O)ccc21	·	·	·	14%	·
O=C(COC(=O)c1cc(-c2cccc3ccccc23)nc2ccccc12)NC1CCS(=O)(=O)C1 (configuration not stated)	i	i	8%	-1%	16%
NCCC1CN(C(=O)OCc2ccccc2)c2ccccc21 (configuration not stated)	i	i	10µM*	·	-7%
Cc1cc(C)n(CCc2nc(-c3ccc(C(C)(C)C)cc3)cs2)n1	16µM*	i	14%	-6%	?
CC1CCN(CC(=O)Nc2ccc(S(=O)(=O)N3CCCCC3)cc2)CC1	i	i	12%	-9%	2.3µM*
O=[N+]([O-])c1cc(S(=O)(=O)C(F)(F)F)ccc1Sc1nc2ccccc2s1	?	3.3µM*	13µM*	19%	?
Cc1cc(NC(=O)CSc2nc(-c3cccc(F)c3)nc3c2c(=O)n(C)c(=O)n3C)no1	i	i	·	·	·
CC(C)C#Cc1cnc2c(c1)C(=O)N([C@H](C)CO)C[C@@H](C)[C@H](CN(C)C(=O)Nc1ccccc1F)O2	i	i	·	·	·
Cn1c(SCC(=O)N2CCCCC2)nc2c([nH]c3ccccc32)c1=O	i	i	-12%	-3%	4%
Cc1ccc2c(C(=O)CCl)c(C)[nH]c2c1	?	13µM*	?	-17%	18µM*
Cc1c(NC2(c3nnnn3-c3ccc(Br)cc3)CCCCC2)c(=O)n(-c2ccccc2)n1C	3.7µM*	i	3%	0%	4%
COc1ccccc1OCc1ccc(C(=O)N2N=C(C(F)F)CC2(O)C(F)F)o1 (configuration not stated)	16µM*	i	10%	10%	?
CC(=O)c1cccc(NC(=O)CCN2C(=O)C3C4CCC(C4)C3C2=O)c1 (configuration not stated)	i	i	?	20%	1%
CCCCCOC(=O)CSc1ncnc2sc3c(c12)CCC(C)C3 (configuration not stated)	i	i	·	·	·
CCOc1ccc(C(=O)Nc2nc3ccccc3[nH]2)cc1OCC	5.2µM*	?	2%	?	18%
COc1ccccc1/C=N/NC(=O)c1ccc(NC(=O)c2cccc([N+](=O)[O-])c2)cc1	·	·	·	9%	·
SMILES	KB-V1 MDR tox	KB-3-1 cytotox	SW480 rereplic	ELG1 DNA repair	MCF10A rereplic
N#Cc1nnn2c1nc(N)c1c(Cl)cccc12	0.58µM*	1.3µM*	·	·	·
COc1c(O)cc2c(c1O)[C@@H]1O[C@@H](CO)[C@@H](O)[C@@H](O)[C@@H]1OC2=O	·	·	2%[20.6 µM]	·	3%[20.6 µM]
O=C1NC(=O)c2cc3ccccc3cc21	i	i	-6%	0%	3%
COc1ccc(N2CCN(C(=O)Cc3nn(C)c(=O)c4ccccc34)CC2)cc1	15µM*	i	-9%	?	-12%
COc1ccc(Cc2n[nH]c(=S)n(N)c2=O)cc1	i	i	0%	-15%	-17%
CCCNC(=O)Nc1ccc2c(c1)N(C)C(=O)c1ccccc1S2	21µM*	?	6%	-5%	11%
Cc1cccc(C(C)C)c1NC(=O)COC(=O)CCC(=O)N(CC(C)C)c1c(N)n(CC(C)C)c(=O)[nH]c1=O	i	i	·	·	·
NCCNc1ccc(C(=O)N2c3ccccc3Sc3ccccc32)cc1[N+](=O)[O-]	21µM*	?	?	3%	?
Cc1ccc(S(=O)(=O)CCC(=O)OCC(=O)N(C)c2ccccc2)cc1	i	i	-64%	·	21%
COC(=O)c1ccc2c(=O)n(-c3ccccc3F)c(=S)[nH]c2c1	18µM*	?	-2%	18µM*	5%
COc1ccc(N(CC(=O)N/N=C/c2ccc(-c3ccc([N+](=O)[O-])cc3)o2)S(=O)(=O)c2ccc(C)cc2)cc1	i	i	9.2µM*	-9%	?
CCOc1cc(C(=O)Nc2cc(C)on2)cc(OCC)c1OCC	i	i	-20%	21µM*	22%
Nc1[nH]c(=O)[nH]c(=O)c1N=Cc1ccccc1	?	i	18%	·	4%
CC(C)(Oc1ccc(Cl)cc1)C(=O)OCc1nc2ccsc2c(=O)[nH]1	i	i	0%	6%	-3%
COc1ccc(OC)c(CCNC(=O)CS(=O)(=O)Cc2nc(-c3ccccc3Cl)oc2C)c1	i	i	-7%	21µM*	12%
COC(=O)C1=C(CSCc2ccccc2)NC(=O)NC1c1cc(C)ccc1C (configuration not stated)	?	i	10%	0%	-1%
Brc1ccc2[nH]c3c(c2c1)CCC3	i	?	14%	?	-1%
COc1ccc(-c2csc(N(CCCN3CCOCC3)C(=O)c3ccco3)n2)cc1	?	?	?	16µM*	?
O=C(Nc1cccc(Cl)c1)C1C2CCC3C(CCC21)C3(Cl)Cl (configuration not stated)	21µM*	?	7%	26µM*	-7%
COc1cccc(NC(=O)CSc2nc(O)c(C/C=C/c3ccccc3)c(=O)[nH]2)c1	i	i	·	·	·
O=C(Nc1cccc(S(=O)(=O)NCc2ccco2)c1)c1cc(-c2ccc(F)cc2)nc2ccccc12	?	?	?	15µM*	14%
N#C/C(=C/c1ccc(-c2cc([N+](=O)[O-])ccc2Cl)o1)C(N)=O	12µM*	i	?	-10%	?
O=C(/C=C/c1cn(CC(O)CN2CCCCC2)c2ccccc12)c1ccccc1 (configuration not stated)	i	i	21µM*	-14%	21µM*

High-throughput results: PubChem BioAssay, National Center for Advancing Translational Sciences (NCATS)
